Experimental data as given in PubChem BioAssay (NCI).
Values joined by “and” are separate entries in the source; they are usually repeats but may differ in a detail not shown here. Identical values can stand only once. Compounds without any hit were thinned out: in the full panel of roughly 83,000, 20% have a hit.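 Interpretation: 100, growth as untreated; towards 0, rising growth inhibition; 0, no net growth; 0 to -100, cell death. Compounds scoring below 10 were considered active.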 Active and inactive are the calls of the source.

Experiments:
Assay in all cases: NCI-60 one-dose screen, 48 h (100 = growth as untreated, 0 = no growth, -100 = all killed)
HCT-15 colon = details: 10 µM unless noted
HT29 colon = details: 10 µM unless noted
SNB-75 CNS = details: 10 µM unless noted
SNB-19 CNS = details: 10 µM unless noted
U251 CNS = details: 10 µM unless noted
SK-MEL-5 melanoma = details: 10 µM unless noted
UACC-62 melanoma = test system: UACC-62 melanoma
LOX IMVI melanoma = details: 10 µM unless noted
SK-MEL-28 melanoma = details: 10 µM
SK-MEL-2 melanoma = details: 10 µM unless noted
EKVX NSCLC = details: 10 µM unless noted
UO-31 renal = details: 10 µM unless noted
TK-10 renal = test system: TK-10 renal
ACHN renal = details: 10 µM unless noted
CAKI-1 renal = details: 10 µM unless noted
CCRF-CEM leukemia = details: 10 µM unless noted
MOLT-4 leukemia = details: 10 µM unless noted
PC-3 prostate = details: 10 µM unless noted
A498 renal = details: 10 µM unless noted
SR leukemia = details: 10 µM unless noted

Measured: growth

Cc1cc(N=Nc2ccccc2C)ccc1N
inactive: HCT-15 colon 84.9% | HT29 colon 103% | SNB-75 CNS 42.5% | SNB-19 CNS 69.7% | U251 CNS 74.9% | SK-MEL-5 melanoma 79.3% | UACC-62 melanoma; 10 µM 74% | LOX IMVI melanoma 71.5% | SK-MEL-28 melanoma 99.4% | SK-MEL-2 melanoma 127% | EKVX NSCLC 71.9% | UO-31 renal 19.3% | TK-10 renal; 10 µM 124% | ACHN renal 85.3% | CAKI-1 renal 54.7% | MOLT-4 leukemia 29.3%
active: CCRF-CEM leukemia 4.33%

CCCCCCCCCCCC1CCCC(C)N1 (stereo unspecified)
inactive: HCT-15 colon 27.7% | HT29 colon 14.9% | SNB-75 CNS 82% | SNB-19 CNS 93.2% | U251 CNS 59.6% | PC-3 prostate 44.4% | SK-MEL-5 melanoma 97% | UACC-62 melanoma; 10 µM 88.2% | LOX IMVI melanoma 52.3% | SK-MEL-28 melanoma 96.7% | EKVX NSCLC 91.2% | UO-31 renal 29% | ACHN renal 77.8% | CAKI-1 renal 86.6% | A498 renal 95.8% | CCRF-CEM leukemia 16.5% | MOLT-4 leukemia 14.1%
active: SK-MEL-2 melanoma -7.27% | SR leukemia -28%

CC[C@](O)(C(=O)O)c1cc2n(c(=O)c1CO)Cc1cc3ccccc3nc1-2
active: HCT-15 colon -5.77% | HT29 colon -31.3% | SNB-75 CNS -33.5% | SNB-19 CNS 1.96% | U251 CNS 1.58% | PC-3 prostate -8.14% | SK-MEL-5 melanoma -94.2% | UACC-62 melanoma; 10 µM -68.6% | LOX IMVI melanoma -40.9% | SK-MEL-2 melanoma -20.9% | UO-31 renal -61% | TK-10 renal; 10 µM 6.69% | ACHN renal -57.1% | CAKI-1 renal -28.8% | A498 renal -76.5% | CCRF-CEM leukemia -24.5% | MOLT-4 leukemia -38.3% | SR leukemia -20.3%
inactive: EKVX NSCLC 10.2%

Cc1c(N)nc([C@H](CC(N)=O)NC[C@H](N)C(N)=O)nc1C(=O)N[C@H](C(=O)N[C@H](C)[C@@H](O)[C@H](C)C(=O)N[C@H](C(=O)NCCc1nc(-c2nc(C(=O)NCCC[S+](C)C)cs2)cs1)[C@@H](C)O)C(OC1OC(CO)C(O)C(O)C1OC1OC(CO)C(O)C(OC(N)=O)C1O)c1cnc[nH]1 (stereo partly specified)
inactive: HCT-15 colon 67.8% [2.5 µM] | HT29 colon 77.9% [2.5 µM] | SNB-75 CNS 40.6% [2.5 µM] | SNB-19 CNS 74.2% [2.5 µM] | U251 CNS 58.4% [2.5 µM] | PC-3 prostate 60.5% [2.5 µM] | SK-MEL-5 melanoma 34.1% [2.5 µM] | UACC-62 melanoma; 2.5 µM 43.8% | LOX IMVI melanoma 14.3% [2.5 µM] | SK-MEL-2 melanoma 125% [2.5 µM] | EKVX NSCLC 103% [2.5 µM] | UO-31 renal 39.9% [2.5 µM] | TK-10 renal; 2.5 µM 89.5% | CAKI-1 renal 26.4% [2.5 µM] | A498 renal 84.1% [2.5 µM] | CCRF-CEM leukemia 51.6% [2.5 µM] | MOLT-4 leukemia 67.1% [2.5 µM]
active: UACC-62 melanoma; 25 µM -42.5% and -100% | ACHN renal -6.04% [2.5 µM] | SR leukemia -4.59% [2.5 µM]
42.4% (inactive) and -73.8% (active): TK-10 renal; 25 µM
